In paper PMC5540273 (PLoS ONE, 2017):
Where “and” joins values, the source holds several entries; their conditions need not be identical. Equal entries are not always repeated. Where two headings read alike, the source gives them in different places.

Columns and labels:
[1] = test system: GRK4; conditions: concentration: 1 μM, replicates: in singlicate; n = 1
[2] = test system: GRK7; conditions: concentration: 1 μM, replicates: in singlicate; n = 1
[3] = test system: GSK3A; conditions: concentration: 1 μM, replicates: in singlicate, n = 1
[4] = test system: GSK3B; conditions: n = 1
[5] = test system: T1, HASPIN; conditions: concentration: 1 μM, replicates: in singlicate, n = 1
T1 construct: gene GSG2

[6] = test system: HCK; conditions: concentration: 1 μM, replicates: in singlicate, n = 1
[7] = test system: HIPK1; conditions: concentration: 1 μM, replicates: in singlicate; n = 1
[8] = test system: HIPK2; conditions: concentration: 1 μM, replicates: in singlicate, n = 1
[9] = test system: HIPK3; conditions: concentration: 1 μM, replicates: in singlicate, n = 1
[10] = test system: HIPK4; conditions: concentration: 1 μM, replicates: in singlicate, n = 1
[11] = concentration: 1 μM, replicates: in singlicate
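Further: KINOMEscan kinase panel screen.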

c1ccc(-c2n[nH]cc2-c2ccnc3ccccc23)nc1 [GW271431]
%Inh [1]: 0% | %Inh [2]: 23% | %Inh [3]: 15% | %Inh [4, 11]: 17% | %Inh [5]: 10% | %Inh [6]: 0% | %Inh [7]: 15% | %Inh [8]: 0% | %Inh [9]: 26% | %Inh [10]: 0%

CN(C(=O)c1ccc(-c2cc(-c3c[nH]nc3-c3ccccn3)ccn2)cc1)C1CCOCC1 [GW810083]
%Inh [1]: 4% | %Inh [2]: 0% | %Inh [3]: 0% | %Inh [4, 11]: 4% | %Inh [5]: 0% | %Inh [6]: 0% | %Inh [7]: 22% | %Inh [8]: 25% | %Inh [9]: 0% | %Inh [10]: 0%

c1ccc(-c2cc(-c3c[nH]nc3-c3ccccn3)ccn2)cc1 [GW576604]
%Inh [1]: 0% | %Inh [2]: 0% | %Inh [3]: 11% | %Inh [4, 11]: 0% | %Inh [5]: 16% | %Inh [6]: 0% | %Inh [7]: 0% | %Inh [8]: 0% | %Inh [9]: 15% | %Inh [10]: 6%

CC(C)(CN)c1nc(-c2ccc(Cl)c(O)c2)c(-c2ccncc2)[nH]1.O=C(O)C(F)(F)F [SB-477794]
%Inh [1]: 0% | %Inh [2]: 0% | %Inh ([3]; 1 µM): 49% and 58% | %Inh ([4]; concentration: 1 μM, replicates: in singlicate, 1 µM): 29% and 14% | %Inh ([5]; 1 µM): 58% and 57% | %Inh ([6]; 1 µM): 96.6% and 96% | %Inh [7]: 0% | %Inh ([8]; 1 µM): 1% and 37% | %Inh ([9]; 1 µM): 20% and 4% | %Inh ([10]; 1 µM): 0% and 13%

O=c1cc(N2CCOCC2)nc2n(Cc3cccc(C(F)(F)F)c3)ccn12 [GSK2297543]
%Inh [1]: 0% | %Inh [2]: 0% | %Inh [3]: 6% | %Inh [4, 11]: 3% | %Inh [5]: 0% | %Inh [6]: 0% | %Inh [7]: 18% | %Inh [8]: 0% | %Inh [9]: 7% | %Inh [10]: 1%

COc1ccc(Nc2nccc(N3CCC(NC(=O)Nc4cc(C)ccc4C)C3)n2)cc1 (stereo not shown) [GSK1379741]
%Inh [1]: 0% | %Inh [2]: 0% | %Inh [3]: 0% | %Inh [4, 11]: 18% | %Inh [5]: 0% | %Inh [6]: 0% | %Inh [7]: 0% | %Inh [8]: 0% | %Inh [9]: 16% | %Inh [10]: 0%

[2H]C([2H])(c1cccc(C(F)(F)F)c1C)n1ccn2c(=O)nc(N3CCOCC3)cc12 [GSK2336394]
%Inh [1]: 0% | %Inh [2]: 0% | %Inh [3]: 9% | %Inh [4, 11]: 0% | %Inh [5]: 0% | %Inh [6]: 0% | %Inh [7]: 0% | %Inh [8]: 0% | %Inh [9]: 9% | %Inh [10]: 0%

CNc1ncnc2[nH]ncc12 [SKF-18355]
%Inh [1]: 4% | %Inh [2]: 0% | %Inh [3]: 0% | %Inh [4, 11]: 25% | %Inh [5]: 44% | %Inh [6]: 16% | %Inh [7]: 42% | %Inh [8]: 0% | %Inh [9]: 12% | %Inh [10]: 0%

O=C(NCCNc1ccnc(Nc2ccc(F)cc2)n1)Nc1ccccc1F [GSK1379880]
%Inh [1]: 0% | %Inh [2]: 0% | %Inh [3]: 2% | %Inh [4, 11]: 0% | %Inh [5]: 0% | %Inh [6]: 0% | %Inh [7]: 0% | %Inh [8]: 0% | %Inh [9]: 19% | %Inh [10]: 0%

O=C(NCCCN1CCOCC1)c1cccc(Nc2nccc(Nc3ccc(Oc4ccccc4)cc3)n2)c1 [GW663929]
%Inh [1]: 0% | %Inh [2]: 0% | %Inh [3]: 21% | %Inh [4, 11]: 0% | %Inh [5]: 0% | %Inh [6]: 96.9% | %Inh [7]: 14% | %Inh [8]: 0% | %Inh [9]: 0% | %Inh [10]: 5%

Cl.Oc1cccc(Nc2ccnc3cc(-c4ccncc4)ccc23)c1 [GW494601]
%Inh [1]: 0% | %Inh [2]: 0% | %Inh [3]: 23% | %Inh [4, 11]: 0% | %Inh [5]: 55% | %Inh [6]: 97.7% | %Inh [7]: 0% | %Inh [8]: 0% | %Inh [9]: 0% | %Inh [10]: 0%

O=C(Nc1n[nH]c2cc(-c3cccc(F)c3)ccc12)C1CC1 [SB-735464]
%Inh [1]: 38% | %Inh [2]: 6% | %Inh [3]: 43% | %Inh ([4]; 1 µM): 22% | %Inh [5]: 30% | %Inh [6]: 0% | %Inh [7]: 7% | %Inh [8]: 22% | %Inh [9]: 31% | %Inh [10]: 9%

Cc1cccc(-c2nc(-c3ccc(S(C)(=O)=O)cc3)sc2-c2ccncc2)c1
%Inh [1]: 0% | %Inh [2]: 31% | %Inh [3]: 0% | %Inh [4, 11]: 3% | %Inh [5]: 0% | %Inh [6]: 11% | %Inh [7]: 8% | %Inh [8]: 0% | %Inh [9]: 15% | %Inh [10]: 4%

Cl.Nc1ncnc2occ(-c3ccc(NC(=O)Nc4cc(C(F)(F)F)ccc4F)cc3)c12 [SB-707548]
%Inh [1]: 0% | %Inh [2]: 0% | %Inh [3]: 68% | %Inh [4, 11]: 8% | %Inh [5]: 0% | %Inh [6]: 71% | %Inh [7]: 63% | %Inh [8]: 50% | %Inh [9]: 77% | %Inh [10]: 99.2%

Fc1ccc(-c2ncn(CCCN3CCOCC3)c2-c2cccnc2)cc1 [SB-211743]
%Inh [1]: 14% | %Inh [2]: 0% | %Inh [3]: 24% | %Inh [4, 11]: 20% | %Inh [5]: 41% | %Inh [6]: 34% | %Inh [7]: 38% | %Inh [8]: 0% | %Inh [9]: 18% | %Inh [10]: 4%

O=c1cc(N2CCOCC2)nc2n(Cc3cccc(F)c3)ccn12 [GSK2297430]
%Inh [1]: 1% | %Inh [2]: 0% | %Inh [3]: 0% | %Inh [4, 11]: 11% | %Inh [5]: 4% | %Inh [6]: 0% | %Inh [7]: 0% | %Inh [8]: 0% | %Inh [9]: 9% | %Inh [10]: 0%
